# Data from paper PMC8668186, “Molecular architecture of the human tRNA ligase complex” (eLife, 2021).
# Legend:
# DDX1 = DDX1 (UniProt Q92499); experiment: cross-linking mass spectrometry; conditions: DSS, purified complex
# RTCB = RTCB (UniProt Q9Y3I0); experiment: cross-linking mass spectrometry; conditions: DSS, purified complex
# Chain of RTCB (Q9Y3I0 whole entry): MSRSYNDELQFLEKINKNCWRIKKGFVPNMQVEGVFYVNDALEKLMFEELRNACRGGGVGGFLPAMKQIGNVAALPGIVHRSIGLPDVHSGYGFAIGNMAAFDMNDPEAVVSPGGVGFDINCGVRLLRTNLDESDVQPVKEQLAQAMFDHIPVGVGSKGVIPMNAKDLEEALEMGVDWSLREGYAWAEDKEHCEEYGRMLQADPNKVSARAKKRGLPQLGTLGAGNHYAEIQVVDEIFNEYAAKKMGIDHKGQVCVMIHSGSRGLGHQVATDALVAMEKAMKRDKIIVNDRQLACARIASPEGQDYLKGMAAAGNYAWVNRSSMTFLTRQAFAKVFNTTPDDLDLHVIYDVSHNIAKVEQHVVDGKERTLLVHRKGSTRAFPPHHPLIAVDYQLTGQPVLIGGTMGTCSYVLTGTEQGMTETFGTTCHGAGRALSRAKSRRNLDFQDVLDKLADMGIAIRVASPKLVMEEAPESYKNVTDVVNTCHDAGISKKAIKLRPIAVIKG
# Chain of FAM98B (Q52LJ0 whole entry): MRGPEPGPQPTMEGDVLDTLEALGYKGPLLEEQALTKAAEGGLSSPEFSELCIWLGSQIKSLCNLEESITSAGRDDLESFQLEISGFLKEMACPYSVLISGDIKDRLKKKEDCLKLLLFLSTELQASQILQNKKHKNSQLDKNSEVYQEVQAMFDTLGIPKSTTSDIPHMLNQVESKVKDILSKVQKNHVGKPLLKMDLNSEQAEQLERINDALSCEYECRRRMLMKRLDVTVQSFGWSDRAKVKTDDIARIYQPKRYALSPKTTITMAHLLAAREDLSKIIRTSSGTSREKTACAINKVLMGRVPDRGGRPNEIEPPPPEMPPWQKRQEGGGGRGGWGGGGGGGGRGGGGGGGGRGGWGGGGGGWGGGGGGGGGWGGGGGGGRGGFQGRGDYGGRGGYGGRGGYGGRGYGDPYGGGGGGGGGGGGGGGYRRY
# Chain of DDX1 (Q92499 whole entry): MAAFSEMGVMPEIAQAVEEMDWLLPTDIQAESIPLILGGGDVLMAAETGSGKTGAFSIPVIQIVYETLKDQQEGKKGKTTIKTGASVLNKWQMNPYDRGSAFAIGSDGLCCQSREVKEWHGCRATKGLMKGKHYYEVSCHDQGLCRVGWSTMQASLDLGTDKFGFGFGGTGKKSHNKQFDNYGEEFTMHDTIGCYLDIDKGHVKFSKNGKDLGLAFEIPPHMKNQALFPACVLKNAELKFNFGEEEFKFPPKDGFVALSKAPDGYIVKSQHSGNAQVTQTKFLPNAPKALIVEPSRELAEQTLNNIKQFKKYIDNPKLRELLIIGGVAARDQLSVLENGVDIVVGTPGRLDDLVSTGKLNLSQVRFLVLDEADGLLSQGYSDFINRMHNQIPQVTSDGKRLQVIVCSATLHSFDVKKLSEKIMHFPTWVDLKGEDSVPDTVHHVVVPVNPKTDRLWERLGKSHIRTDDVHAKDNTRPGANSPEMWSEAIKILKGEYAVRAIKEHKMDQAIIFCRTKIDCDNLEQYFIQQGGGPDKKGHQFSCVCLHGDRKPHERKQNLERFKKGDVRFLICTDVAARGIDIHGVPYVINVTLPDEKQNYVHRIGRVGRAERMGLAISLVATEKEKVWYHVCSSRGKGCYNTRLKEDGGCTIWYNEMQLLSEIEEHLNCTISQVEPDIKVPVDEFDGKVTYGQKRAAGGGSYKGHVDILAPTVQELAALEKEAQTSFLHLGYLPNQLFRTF
substance,measurement,setting,value
"FAM98B, Q52LJ0",cross-linked residues,DDX1,K245 - K693
same,cross-linked residues,RTCB,K280 - K245
